Measurements: the supplement of paper PMC8975748
Where a name gives a salt, the structure may show the parent alone. ± gives the standard deviation of the averaged measurements.

How the values were obtained:
[1] = test system: Saccharomyces cerevisiae BY4741 SeMeCo community; experiment: mean cell size (pixel area) (pixels); higher = larger cells; conditions: 10 µM; 24 h; SM minimal medium
Procedure, shortened: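 In this assay, mean cell pixel area per well was obtained from automated confocal images of paraformaldehyde-fixed yeast analysed in Harmony. The cells were a Saccharomyces cerevisiae BY4741 community with four plasmids, each complementing one auxotrophy and carrying a fluorescent marker, grown for 24 h in SM medium with drug at a final 10 µM in 384-well plates. Values are averaged across 3 replicates. Same SeMeCo high-content imaging drug screen: Selleck FDA-approved drugs at 10 µM, 24 h in SM medium, 384-well plates, 3 replicates.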

[2] = test system: Saccharomyces cerevisiae BY4741 SeMeCo community; experiment: z-score of prototroph abundance vs DMSO median; higher = larger share of this subpopulation than in DMSO controls; conditions: 10 µM; 24 h; SM minimal medium; subpopulation (auxotrophy): Prototroph
Procedure, shortened: (§1)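 Subpopulation abundance was reported as a z-score against the median of vehicle wells. The Saccharomyces cerevisiae BY4741 community, carrying four plasmids that each restored one auxotrophy and encoded a distinct fluorescent protein, was grown 24 h in minimal SM medium in 384-well plates holding library drugs at 10 µM final. Cells were paraformaldehyde-fixed and imaged by automated confocal microscopy, with single-auxotroph fluorescent strains used for thresholds and autofluorescence correction.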

[3] = test system: Saccharomyces cerevisiae BY4741 SeMeCo community; experiment: z-score of subpopulation abundance vs DMSO median, subpopulation auxotrophic for M; higher = larger share of this subpopulation than in DMSO controls; conditions: 10 µM; 24 h; SM minimal medium; subpopulation (auxotrophy): M
Procedure, shortened: as §1

[4] = test system: Saccharomyces cerevisiae BY4741 SeMeCo community; experiment: z-score of subpopulation abundance vs DMSO median, subpopulation auxotrophic for L; higher = larger share of this subpopulation than in DMSO controls; conditions: 10 µM; 24 h; SM minimal medium; subpopulation (auxotrophy): L
Procedure, shortened: as §1

[5] = test system: Saccharomyces cerevisiae BY4741 SeMeCo community; experiment: z-score of subpopulation abundance vs DMSO median, subpopulation auxotrophic for U; higher = larger share of this subpopulation than in DMSO controls; conditions: 10 µM; 24 h; SM minimal medium; subpopulation (auxotrophy): U
Procedure, shortened: as §1

[6] = test system: Saccharomyces cerevisiae BY4741 SeMeCo community; experiment: z-score of subpopulation abundance vs DMSO median, subpopulation auxotrophic for H; higher = larger share of this subpopulation than in DMSO controls; conditions: 10 µM; 24 h; SM minimal medium; subpopulation (auxotrophy): H
Procedure, shortened: as §1

[7] = test system: Saccharomyces cerevisiae BY4741 SeMeCo community; experiment: z-score of subpopulation abundance vs DMSO median, subpopulation auxotrophic for LU; higher = larger share of this subpopulation than in DMSO controls; conditions: 10 µM; 24 h; SM minimal medium; subpopulation (auxotrophy): LU
Procedure, shortened: as §1

[8] = test system: Saccharomyces cerevisiae BY4741 SeMeCo community; experiment: z-score of subpopulation abundance vs DMSO median, subpopulation auxotrophic for LM; higher = larger share of this subpopulation than in DMSO controls; conditions: 10 µM; 24 h; SM minimal medium; subpopulation (auxotrophy): LM
Procedure, shortened: as §1

[9] = test system: Saccharomyces cerevisiae BY4741 SeMeCo community; experiment: z-score of subpopulation abundance vs DMSO median, subpopulation auxotrophic for HM; higher = larger share of this subpopulation than in DMSO controls; conditions: 10 µM; 24 h; SM minimal medium; subpopulation (auxotrophy): HM
Procedure, shortened: as §1

[10] = test system: Saccharomyces cerevisiae BY4741 SeMeCo community; experiment: z-score of subpopulation abundance vs DMSO median, subpopulation auxotrophic for HU; higher = larger share of this subpopulation than in DMSO controls; conditions: 10 µM; 24 h; SM minimal medium; subpopulation (auxotrophy): HU
Procedure, shortened: as §1

[11] = test system: Saccharomyces cerevisiae BY4741 SeMeCo community; experiment: z-score of subpopulation abundance vs DMSO median, subpopulation auxotrophic for UM; higher = larger share of this subpopulation than in DMSO controls; conditions: 10 µM; 24 h; SM minimal medium; subpopulation (auxotrophy): UM
Procedure, shortened: as §1

[12] = test system: Saccharomyces cerevisiae BY4741 SeMeCo community; experiment: z-score of subpopulation abundance vs DMSO median, subpopulation auxotrophic for HL; higher = larger share of this subpopulation than in DMSO controls; conditions: 10 µM; 24 h; SM minimal medium; subpopulation (auxotrophy): HL
Procedure, shortened: as §1

[13] = test system: Saccharomyces cerevisiae BY4741 SeMeCo community; experiment: z-score of subpopulation abundance vs DMSO median, subpopulation auxotrophic for HLU; higher = larger share of this subpopulation than in DMSO controls; conditions: 10 µM; 24 h; SM minimal medium; subpopulation (auxotrophy): HLU
Procedure, shortened: as §1

[14] = test system: Saccharomyces cerevisiae BY4741 SeMeCo community; experiment: z-score of subpopulation abundance vs DMSO median, subpopulation auxotrophic for HLM; higher = larger share of this subpopulation than in DMSO controls; conditions: 10 µM; 24 h; SM minimal medium; subpopulation (auxotrophy): HLM
Procedure, shortened: as §1

[15] = test system: Saccharomyces cerevisiae BY4741 SeMeCo community; experiment: z-score of subpopulation abundance vs DMSO median, subpopulation auxotrophic for HUM; higher = larger share of this subpopulation than in DMSO controls; conditions: 10 µM; 24 h; SM minimal medium; subpopulation (auxotrophy): HUM
Procedure, shortened: as §1

[16] = test system: Saccharomyces cerevisiae BY4741 SeMeCo community; experiment: z-score of subpopulation abundance vs DMSO median, subpopulation auxotrophic for LUM; higher = larger share of this subpopulation than in DMSO controls; conditions: 10 µM; 24 h; SM minimal medium; subpopulation (auxotrophy): LUM
Procedure, shortened: as §1

[17] = test system: Saccharomyces cerevisiae BY4741 SeMeCo community; experiment: z-score of subpopulation abundance vs DMSO median, subpopulation auxotrophic for HLUM; higher = larger share of this subpopulation than in DMSO controls; conditions: 10 µM; 24 h; SM minimal medium; subpopulation (auxotrophy): HLUM
Procedure, shortened: as §1

SMILES	mean cell size [1]	z-score of prototroph abundance [2]	z-score of subpopulation abundance [3]	z-score of subpopulation abundance [4]	z-score of subpopulation abundance [5]	z-score of subpopulation abundance [6]	z-score of subpopulation abundance [7]	z-score of subpopulation abundance [8]	z-score of subpopulation abundance [9]	z-score of subpopulation abundance [10]	z-score of subpopulation abundance [11]	z-score of subpopulation abundance [12]	z-score of subpopulation abundance [13]	z-score of subpopulation abundance [14]	z-score of subpopulation abundance [15]	z-score of subpopulation abundance [16]	z-score of subpopulation abundance [17]
CCC[S+]([O-])c1ccc2[nH]c(NC(=O)OC)nc2c1 (stereo not drawn) [Albendazole Oxide]	12.4 ± 0.35	0.33	-0.33	-0.98	0.49	-0.72	-0.51	-0.25	0.14	-0.21	0.18	-0.18	-0.31	-0.85	0.36	-0.65	-1.11
Cc1noc(NS(=O)(=O)c2ccc(N)cc2)c1C [Sulfisoxazole]	12.4 ± 0.16	-1.42	0.18	0.65	0.32	-0.4	1.45	0.69	0.12	0.32	1.17	0.35	0.89	1.44	1.21	1.7	1.03
CNCC[C@@H](Oc1ccccc1C)c1ccccc1 [Atomoxetine HCl]	12.4 ± 0.22	0.61	0.21	0.96	0.03	-0.84	0	0.36	-0.84	-0.99	-0.26	-0.43	0.11	-0.77	-1.01	0.05	1.1
OC1(c2ccc(Cl)c(C(F)(F)F)c2)CCN(CCCC(c2ccc(F)cc2)c2ccc(F)cc2)CC1 [Penfluridol]	11.65 ± 0.089	-1.64	1.3	0.81	-0.01	–	0.13	2.64	0.4	0.66	2.69	0.46	0.93	0.92	0.44	2.56	0.27
CO/N=C1\C[C@]2(C[C@@H]3C[C@@H](C/C=C(\C)C[C@@H](C)/C=C/C=C4\CO[C@@H]5[C@H](O)C(C)=C[C@@H](C(=O)O3)[C@]45O)O2)O[C@H](/C(C)=C/C(C)C)[C@H]1C [Moxidectin]	12.4 ± 0.18	-0.99	-0.74	0.29	0.66	–	0.03	0.55	1.1	2.12	0.37	1.14	1.24	1.14	1.33	0.37	-0.1
CN(C)CC/C=C1/c2ccccc2Sc2ccc(Cl)cc21 [Chlorprothixene]	12.2 ± 0.36	0.08	0.73	-0.89	0.62	-1	-0.59	0.18	-0.62	0.13	0.34	-0.06	-0.48	-0.36	-0.32	-0.1	-0.55
CC[C@H]1OC(=O)C[C@@H](O)[C@H](C)[C@@H](O[C@@H]2O[C@H](C)[C@@H](O)[C@H](N(C)C)[C@H]2O)[C@@H](CCN2C[C@H](C)C[C@H](C)C2)C[C@@H](C)C(=O)/C=C/C(C)=C/[C@@H]1CO[C@@H]1O[C@H](C)[C@@H](O)[C@@H](OC)[C@H]1OC [Tilmicosin]	12.4 ± 0.17	-1.13	-0.16	0.75	0.52	–	1.26	0.46	0.93	1.52	0.65	1.91	0.58	0.13	0.75	1.68	0.67
Cn1nnnc1SCC1=C(C(=O)O)N2C(=O)[C@@H](NC(=O)[C@H](OC=O)c3ccccc3)[C@H]2SC1 [Cefamandole nafate]	12.6 ± 0.23	-0.92	0.49	0.3	0.1	0.14	-1.46	0.72	0.71	0.51	2.08	0.65	0.38	-0.57	-0.54	0.16	0.78
COCCOC(=O)C1=C(C)NC(C)=C(C(=O)OC/C=C/c2ccccc2)C1c1cccc([N+](=O)[O-])c1 (stereo not drawn) [Cilnidipine]	12.3 ± 0.24	-0.13	-1.14	0.77	-0.53	1.28	0.17	0.12	0.7	0.24	-0.33	0.94	1.34	-0.44	0.37	-0.1	-0.48
CC1(C)[C@H](C(=O)O)N2C(=O)C[C@H]2S1(=O)=O [Sulbactam sodium]	12.54 ± 0.013	-0.92	0.51	-0.23	1.59	-0.33	0.63	-0.08	0.23	1.1	1.22	0.14	0.64	-0.2	1.25	0.21	0.51
CC(C(=O)O)c1ccc2c(c1)Cc1cccnc1O2 (stereo not drawn) [Pranoprofen]	12.56 ± 0.067	0.32	-0.49	-0.28	0.43	-0.08	-0.35	-0.7	0.14	0.43	-0.93	-0.22	-0.3	0.61	0.27	-0.12	-0.06
Cc1ccc(-c2cc(C(F)(F)F)nn2-c2ccc(S(N)(=O)=O)cc2)cc1 [Celecoxib]	12.5 ± 0.15	0.84	-0.11	0.82	-0.79	0.01	-0.19	-0.61	-0.54	-0.62	-0.75	-0.61	-0.86	-0.37	-0.8	-0.48	-0.44
C[C@@H](O)[C@H]1C(=O)N2C(C(=O)O)=C(S[C@@H]3CN[C@H](C(=O)N(C)C)C3)[C@H](C)[C@H]12 [Meropenem]	12.4 ± 0.19	0.37	-0.33	0.05	-0.22	-0.03	-0.26	-0.29	0.18	-0.01	-0.33	-0.23	0.14	-0.34	0.12	-0.39	-0.68
